From PubChem BioAssay AID1224921 (Broad Institute, 2016)
Among all 1,400 compounds or so, about 350 (25%) were called active. Roughly 2% stayed inconclusive and do not appear here. No rule for the calls is given here. Only a sample is shown. Entries with a potency or affinity are not part of this list.

Assay: inhibitors of Clostridioides difficile proliferation – 4-point retest, confirmation (AID 1224921);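 also: plate controls were DMSO wells for no effect and levofloxacin 16 µg/mL wells for full effect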
Settings: Clostridioides difficile clinical isolate growth, OD600, 24 h, stronger effect = lower value; at 30 µM unless noted

Max activity, inactive:
COc1cccc(NC(=O)N[C@@H]2C=C[C@H](CC(=O)NCc3ccncn3)O[C@H]2CO)c1 11.5%, CC(C)NC(=O)N(C)C[C@H]1Oc2cc(C#Cc3cccc(F)c3)ccc2S(=O)(=O)N([C@H](C)CO)C[C@H]1C 32.6%, C[C@H](CO)N1C[C@H](C)[C@@H](CN(C)Cc2ccc(Cl)c(Cl)c2)Oc2ccc(NS(=O)(=O)c3cccs3)cc2CC1=O 37.8% [at 8 µM], CO[C@@H]1CN(C)C(=O)c2ccc(NC(=O)NC(C)C)cc2OC[C@@H](C)N(C(=O)NC(C)C)C[C@H]1C -11.6% [at 2.1 µM], CCCC(=O)Nc1ccc2c(c1)OC[C@H](C)N(CCc1ccccc1)C[C@@H](C)[C@H](OC)CN(C)C2=O 25.9%, O=C(Nc1ccc(Cl)cc1)N[C@@H]1CC[C@@H](CCn2cc(C3(O)CCCC3)nn2)O[C@@H]1CO 29.6%, C[C@@H]1CN([C@@H](C)CO)C(=O)c2ccccc2-c2ccccc2CO[C@H]1CN(C)CC1CC1 9.59%, CO[C@@H]1CN(C)C(=O)c2ccc(NC(=O)Nc3cccc(F)c3)cc2OC[C@@H](C)N(C(=O)C2CC2)C[C@H]1C -12.2% [at 8 µM], C[C@@H]1CN([C@@H](C)CO)C(=O)c2cc(NC(=O)NC3CCCCC3)ccc2O[C@@H](C)CCCCO[C@@H]1CN(C)Cc1ccc(C(F)(F)F)cc1 24.6%, CC(C)CC#Cc1ccc2c(c1)O[C@H](CN(C)Cc1ccccn1)[C@@H](C)CN([C@@H](C)CO)S2(=O)=O 27.1%, CC(C)C#Cc1ccc2c(c1)O[C@H](CN(C)Cc1cccnc1)[C@@H](C)CN([C@H](C)CO)S2(=O)=O 44.6%, CCCC(=O)Nc1ccc2c(c1)C(=O)N(C)C[C@@H](OC)[C@@H](C)CN(C)[C@@H](C)CO2 -13% [at 8 µM], C[C@H]1CN([C@@H](C)CO)C(=O)c2cccc(NC(=O)Nc3ccc(C(F)(F)F)cc3)c2O[C@@H]1CN(C)Cc1ccc2c(c1)OCO2 42%, C[C@@H]1CN([C@@H](C)CO)C(=O)c2cccc(NC(=O)Nc3ccc(C(F)(F)F)cc3)c2O[C@H]1CN(C)Cc1ccc2c(c1)OCO2 34.4% [at 8 µM], Cc1ccc(S(=O)(=O)N(C)C[C@@H]2Oc3c(NC(=O)Nc4ccc(F)cc4)cccc3C(=O)N([C@H](C)CO)C[C@H]2C)cc1 -10.7% [at 1.95 µM], C[C@@H]1CN([C@H](C)CO)C(=O)c2cccc(NC(=O)Nc3ccc(F)cc3)c2O[C@H]1CN(C)S(=O)(=O)c1ccc(F)cc1 -11.6% [at 7.5 µM], C[C@@H]1CN([C@@H](C)CO)C(=O)c2cc(Br)cnc2O[C@H]1CN(C)C(=O)c1ccccc1 9.74%, Cc1noc(C)c1NC(=O)N[C@H]1CC[C@@H](CC(=O)Nc2ccc(-c3ccccc3)cc2)O[C@H]1CO 12.6%, COc1ccc(NC(=O)Nc2ccc3c(c2)C(=O)N([C@@H](C)CO)C[C@@H](C)[C@H](CN(C)Cc2ccccc2)OCCCC[C@@H](C)O3)cc1 30.9%, CCCC(=O)Nc1ccc2c(c1)C(=O)N(C)C[C@H](OC)[C@@H](C)CN(Cc1ccccc1)[C@H](C)CO2 15.3%, O=C(C[C@@H]1C=C[C@@H](NC(=O)CC2CC2)[C@H](CO)O1)NCc1ccc(-c2ccccc2)cc1 -9.84% [at 0.5 µM], CO[C@H]1CN(C)C(=O)c2cc(NC(C)=O)ccc2OC[C@H](C)N(CCc2ccccc2)C[C@H]1C 19.8%, CCCN1C[C@H](C)[C@H](OC)CN(C)C(=O)c2cc(NC(=O)c3cccc(F)c3)ccc2OC[C@@H]1C -11.7% [at 1.95 µM], C=CCOC(=O)[C@H]1[C@@H]2C(=O)O[C@@H](c3ccccc3)[C@@H](c3ccccc3)N2[C@@H](c2ccc(OCCOC(=O)[C@@H]3C[C@@H]4C(=O)N[C@@H](CC(C)C)C(=O)N4[C@@H]3c3cccc(OCCO)c3)cc2)[C@]12C(=O)Nc1ccccc12 24.6%, COc1ccc(-c2ccc([C@H]3[C@@H](C#N)N(C(=O)C4CC4)[C@H]3CO)cc2)cc1 32.9%, C[C@@H]1CN([C@H](C)CO)C(=O)Cc2cc(NC(=O)c3ccncc3)ccc2O[C@@H]1CN(C)Cc1ccc(-c2ccccc2)cc1 47.8% [at 35 µM], CO[C@H]1CN(C)C(=O)c2ccc(NS(C)(=O)=O)cc2OC[C@@H](C)N(Cc2ccccn2)C[C@H]1C -14.3% [at 8 µM], COCC(=O)Nc1ccc2c(c1)OC[C@@H](C)N(C(=O)c1ccccc1F)C[C@H](C)[C@H](OC)CN(C)C2=O 7.88%, C[C@@H]1CN([C@H](C)CO)S(=O)(=O)c2ccc(C#CCN(C)C)cc2O[C@H]1CN(C)C(=O)c1ccccc1F 18%, CCCN1C[C@@H](C)[C@@H](OC)CN(C)C(=O)c2cc(NC(=O)c3cccc(F)c3)ccc2OC[C@@H]1C -11.8%, CCCN1C[C@H](C)[C@@H](OC)CN(C)C(=O)c2ccc(NC(=O)CC)cc2OC[C@H]1C 5.45% [at 1.95 µM], COCC(=O)N1C[C@H](C)[C@@H](OC)CN(C)C(=O)c2cc(NC(=O)NC(C)C)ccc2OC[C@@H]1C 23.4%, C[C@H](CO)N1C[C@H](C)[C@H](CN(C)S(=O)(=O)c2cccc(F)c2)Oc2ncc(C#CCN(C)C)cc2C1=O 8.03%, O=C(C[C@H]1C[C@@H]2c3cc(NC(=O)C4CCC4)ccc3O[C@@H]2[C@@H](CO)O1)NCc1ccc(Cl)cc1 -16.5% [at 0.5 µM], C[C@@H]1CN([C@@H](C)CO)C(=O)c2cccc(NC(=O)c3ccncc3)c2O[C@H]1CN(C)Cc1ccc(-c2ccccc2)cc1 13.2% [at 8 µM], C[C@@H]1CN([C@@H](C)CO)C(=O)Cc2cc(NC(=O)c3ccncc3)ccc2O[C@H]1CN(C)Cc1ccc(-c2ccccc2)cc1 25.3% [at 8 µM], C[C@H]1CN([C@@H](C)CO)C(=O)c2cccc(NS(C)(=O)=O)c2O[C@@H]1CN(C)Cc1ccccc1 -11.4% [at 0.5 µM], C[C@@H]1CN([C@H](C)CO)C(=O)c2cccc(NC(=O)c3ccncc3)c2O[C@H]1CN(C)Cc1ccc(Cl)c(Cl)c1 16.6%, C[C@@H]1CN([C@H](C)CO)C(=O)c2cccc(NC(=O)c3ccncc3)c2O[C@H]1CN(C)Cc1ccc(-c2ccccc2)cc1 36.1% [at 8 µM], Cc1cc(C(=O)Nc2cccc3c2O[C@H](CN(C)Cc2ccc(Oc4ccccc4)cc2)[C@@H](C)CN([C@H](C)CO)C3=O)n(C)n1 41%, CO[C@H]1CN(C)C(=O)c2cc(NC(=O)Nc3cccc(F)c3)ccc2OC[C@@H](C)N(C)C[C@@H]1C -17.5%, CO[C@@H]1CN(C)C(=O)c2cc(NS(=O)(=O)c3ccccc3C)ccc2OC[C@@H](C)N(C)C[C@H]1C -6.93% [at 1.95 µM], CCC(=O)N[C@H]1CC[C@H](CC(=O)NCCN2CCCCC2)O[C@@H]1CO 25.2%, Cc1ccccc1-c1ccc2c(c1)O[C@H](CN(C)Cc1ccncc1)[C@H](C)CN([C@@H](C)CO)S2(=O)=O 25.3%, O=C(C[C@@H]1CC[C@@H]2[C@H](COC[C@@H](O)CN2S(=O)(=O)c2ccccc2)O1)NCc1ccc(-c2ccccc2)cc1 25.5%, O=C(C[C@H]1CC[C@H]2[C@@H](COC[C@H](O)CN2S(=O)(=O)c2ccccc2)O1)NCc1ccc(-c2ccccc2)cc1 41.2%, CC(C)CC#Cc1ccc2c(c1)O[C@@H](CN(C)Cc1cccnc1)[C@H](C)CN([C@H](C)CO)S2(=O)=O 41.5% [at 8 µM], CC(C)CC#Cc1ccc2c(c1)O[C@H](CN(C)Cc1ccccc1F)[C@H](C)CN([C@@H](C)CO)S2(=O)=O 23.7% [at 8 µM], CO[C@@H]1CN(C)C(=O)c2ccc(NC(=O)c3ccccn3)cc2OC[C@@H](C)N(C(=O)C2CCC2)C[C@H]1C -10.9% [at 23.5 µM], CC(C)C(=O)Nc1ccc2c(c1)C(=O)N(C)[C@H]1CC[C@@H](CC(=O)NCc3ccccc3F)O[C@H]1CO2 -11.1% [at 1.95 µM], C[C@@H]1CN([C@@H](C)CO)S(=O)(=O)c2ccc(C#CC3CCCC3)cc2O[C@H]1CN(C)Cc1cccnc1 15.4%, O=C(N[C@@H]1C=C[C@@H](CC(=O)N2CCc3ccccc3C2)O[C@@H]1CO)C1CC1 15.1%, CC(C)CC#Cc1ccc2c(c1)O[C@H](CN(C)Cc1ccc3c(c1)OCO3)[C@H](C)CN([C@@H](C)CO)S2(=O)=O 27.5%, O=C(C[C@H]1C[C@@H]2c3cc(NC(=O)Nc4ccc(C(F)(F)F)cc4)ccc3O[C@@H]2[C@H](CO)O1)NCc1ccc(Cl)cc1 21.4%, CCCC(=O)Nc1ccc2c(c1)OC[C@H](C)N(CCc1ccccc1)C[C@H](C)[C@@H](OC)CN(C)C2=O 22%, C[C@H]1CN([C@@H](C)CO)C(=O)c2cccc(NC(=O)c3ccc(-c4nccs4)cc3)c2O[C@@H]1CN(C)C(=O)Nc1ccc(C(F)(F)F)cc1 20.3% [at 8 µM], COc1ccccc1CNC(=O)C[C@H]1C[C@@H]2c3cc(NC(=O)NC4CCCC4)ccc3O[C@@H]2[C@H](CO)O1 -8.77% [at 2.1 µM]
